# Source: PubChem BioAssay
# The list is not random: actives were taken first. Their share in the collection is about 5.7%.
# DAX1 inh-1 – inhibitors of DAX1 repression of SF-1 activated StAR promoter | HEK293T StAR-luciferase reporter, SF-1/DAX-1 repression relief | inhibition, % at 6.8 µM | 1.1% of 370,000 active;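 active = inhibition above the mean over all tested compounds plus 3 SD, cut at about 3.6% in these data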;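 note: 0% = DAX-1 cells with DMSO and 100% = cells lacking DAX-1 with DMSO; higher inhibition means more luminescence from relief of DAX-1 repression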
# ssDAF12 agonist – activators of S. stercoralis DAF-12 nuclear receptor | HEK293 ssDAF-12/GRIP1 lit1-tk-luc reporter, luminescence; % of 3 µM dafachronic acid response | activation, % at 6.8 µM | 1% of 370,000 active;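 active = activation above the mean over all tested compounds plus 3 SD, cut at about 0.9% in these data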;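 note: 0% = DMSO-only wells and 100% = 3 µM delta7-dafachronic acid wells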
# DAX1 inh-2 – inhibitors of human orphan nuclear receptor DAX1 (NR0B1); P51843; HEK293 Gal4-DAX1 luciferase reporter, luminescence; inhibition, % at 6.75 µM; 0.99% of 340,000 active; AID 504766;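 active = inhibition above the mean over all tested compounds plus 3 SD, cut at about 4.2% in these data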;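 note: 0% = DAX1-transfected cells with DMSO and 100% = empty-vector control cells with DMSO; inhibition shows as a rise in luminescence from relieved DAX1 repression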
# AHR act – activators of human aryl hydrocarbon receptor; AHR-responsive luciferase reporter cells, luminescence; AID 2796; 2.5% of 320,000 active; activation, % at 5 µM; in the data active = activation above about 47%;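 note: 0% = vehicle wells and 100% = reference agonist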
# Target sequence (P35869 whole entry, looked up): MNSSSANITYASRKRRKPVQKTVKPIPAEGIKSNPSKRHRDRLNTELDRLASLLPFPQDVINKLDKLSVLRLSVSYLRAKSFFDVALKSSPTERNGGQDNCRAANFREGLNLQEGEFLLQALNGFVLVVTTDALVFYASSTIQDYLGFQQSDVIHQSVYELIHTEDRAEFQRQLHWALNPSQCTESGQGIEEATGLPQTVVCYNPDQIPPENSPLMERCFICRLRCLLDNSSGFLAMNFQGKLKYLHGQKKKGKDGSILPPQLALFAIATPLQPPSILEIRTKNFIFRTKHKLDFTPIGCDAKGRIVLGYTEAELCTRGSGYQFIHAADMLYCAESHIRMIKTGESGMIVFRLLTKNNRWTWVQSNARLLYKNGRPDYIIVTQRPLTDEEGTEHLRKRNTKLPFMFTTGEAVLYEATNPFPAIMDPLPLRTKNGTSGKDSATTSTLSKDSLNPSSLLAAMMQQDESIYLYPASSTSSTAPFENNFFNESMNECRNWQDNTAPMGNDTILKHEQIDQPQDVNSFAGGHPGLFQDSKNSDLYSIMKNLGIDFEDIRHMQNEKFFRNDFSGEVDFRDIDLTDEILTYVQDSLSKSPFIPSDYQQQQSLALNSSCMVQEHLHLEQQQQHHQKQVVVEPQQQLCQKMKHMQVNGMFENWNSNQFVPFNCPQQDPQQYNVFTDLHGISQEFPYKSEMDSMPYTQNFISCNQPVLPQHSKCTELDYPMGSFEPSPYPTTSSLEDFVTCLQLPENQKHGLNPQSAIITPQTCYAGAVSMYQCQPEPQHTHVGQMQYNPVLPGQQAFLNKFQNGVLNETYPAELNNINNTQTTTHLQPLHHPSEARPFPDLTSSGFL
# hgDAF-12 ag – activates the H. glycines DAF-12 receptor ligand-binding domain | HEK293 GAL4-hgDAF12 UAS-luciferase reporter, agonist luminescence; normalized to butyrate control | activation, % at 6.8 µM | 1.8% of 370,000 active;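 active = activation above a cutoff set at the mean of all screened compounds plus 3 SD, cut at about 10% in these data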;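 note: 0% = DMSO wells and 100% = sodium butyrate wells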
# hcDAF-12 act – H. contortus DAF-12 activation, primary screen. HEK293 hcDAF-12 lit1-tk-luc reporter, luminescence; 0% DMSO, 100% Δ7-dafachronic acid. activation, % at 6.8 µM. 1.4% of 370,000 active. AID 652067;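 active = activation above the mean of all tested compounds plus 3 SD, cut at about 5.5% in these data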;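 note: 100% = response to 3 µM Δ7-dafachronic acid high control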
# * hit, by the source's call; nt = no result given.
SMILES,DAX1 inh-1,ssDAF12 agonist,DAX1 inh-2,AHR act,hgDAF-12 ag,hcDAF-12 act
COc1ccc(C)cc1NC(=O)Nc1ccncc1,0.7,-1.4,-0.5,1.4,-2.5,-2.8
COc1nc(N/N=C/c2ccc(-c3ccccc3[N+](=O)[O-])o2)nc(N2CCOCC2)n1,-1.2,0.0,-2.1,50.0*,-1.3,0.4
CCN(CC)CCC12CC(C)OC1=Nc1ccccc1NC2=O (centres undefined),-0.1,-0.2,nt,nt,3.4,-0.6
COc1ccc2nc(Cl)c(/C=N/Nc3ccccn3)cc2c1,4.1*,-0.9,0.9,8.1,10.2,1.8
Fc1ccc2nc(N3CCOCC3)sc2c1,1.0,-1.0,0.5,-0.1,11.7*,1.1
Cc1ccc(-n2nc3ccc(N)cc3n2)cc1C,0.8,0.3,1.8,46.0,4.5,5.8*
Cc1csc2ncc(C(=O)Nc3ccccc3F)c(=O)n12,0.7,0.3,1.4,59.9*,6.0,6.2*
O=C(NC1CCCC1)C(c1ccccc1)N(C(=O)c1csnn1)c1ccccc1F (centres undefined),0.6,-0.3,4.7*,0.7,-0.7,-0.2
CCC(=O)Nc1nc2cc(OC)ccc2s1,1.1,-1.4,3.6,4.7,9.2,-0.2
Cn1c(C(=O)N[C@@H](C(=O)O)c2ccccc2)cc2cc(Cl)ccc21,-0.2,0.6,0.1,21.6,2.5,5.9*
Fc1ccc(-c2nc3c4ccccc4ccn3c2Cc2ccsc2)cc1,0.4,1.1*,nt,nt,8.3,3.5
NNC(=O)c1ccc(COc2ccc3ccccc3c2)o1,0.0,-1.1,-1.0,80.5*,6.3,2.0
CCc1nnc(NC(=O)C2c3ccccc3Oc3ccccc32)s1,-0.8,-0.9,0.7,3.1,-2.5,0.1
Cc1cc(C)nc(SCC(=O)N/N=C\c2sccc2C)n1,0.3,-1.6,-1.2,63.0*,-0.7,-0.4
Cc1cc(=O)[nH]c(N/N=C/C(C)c2ccccc2)n1 (centres undefined),-0.5,-0.8,0.2,10.5,-0.8,-0.6
CC(=O)Nc1ccc(SCC(=O)N(C)C2CCS(=O)(=O)C2)cc1 (centres undefined),0.7,-1.4,0.6,-2.0,-2.2,-0.1
Cc1ccc([N+](=O)[O-])cc1NC(=O)C1CCCC1,0.6,5.5*,0.2,-1.6,0.7,-1.0
Cc1ccc(NC(=O)COC(=O)Cn2ccc(=O)[nH]c2=O)cc1C,0.1,-0.4,0.2,1.8,0.4,0.1
C/C(=N/NC(=O)c1cccs1)c1cccc(NC(=O)C2CC2)c1,4.2*,0.3,1.3,19.3,12.9*,4.8
CCCc1n(CC)c2ccccc2[n+]1CC(O)COC1CCCCC1 (centres undefined),-0.9,-2.2,-0.7,0.4,0.9,-1.3
C[C@H](CO)N1C[C@H](C)[C@@H](CN(C)C(=O)Nc2ccccc2)Oc2c(NC(=O)C3CCCCC3)cccc2C1=O,0.4,-1.1,0.1,1.6,-0.4,-0.5
CC1CCCC(NC(=O)CNC(=O)c2cccs2)C1C (centres undefined),1.3,-0.7,5.2*,7.7,0.6,0.0
CC1Sc2ccc(C(=O)Nc3ccccc3OC(F)F)cc2NC1=O (centres undefined),4.3*,-0.6,0.9,1.4,5.5,-0.2
O=C(NNC(=O)c1ccc2nc[nH]c2c1)c1ccccc1,-0.1,-1.6,-0.1,0.7,-0.7,-1.1
O=C(Nc1ccccc1Cl)c1ccc(C(=O)Nc2ccccc2Cl)cc1,-0.3,-1.2,1.9,nt,-3.0,-0.7
SMILES,DAX1 inh-1,ssDAF12 agonist,DAX1 inh-2,AHR act,hgDAF-12 ag,hcDAF-12 act
CCOC(=O)C1(C)CCCN1C(=O)c1ccccc1OC (centres undefined),1.2,-1.5,nt,nt,-1.3,-1.2
COc1ccc(/C(C)=N/OCC(=O)N=Nc2c(O)[nH]c3ccc(Br)cc23)cc1,-0.2,-1.5,-0.1,3.9,-2.6,2.7
CCOc1ccc2nc(SCc3ccc(OC)cc3)sc2c1,0.2,-1.1,0.4,1.3,7.3,0.2
C#CCSc1nnc(-c2c[nH]c3ccccc23)n1C,0.4,0.0,1.7,48.8*,0.7,3.0
COc1cccc(Cn2nnc(C(=O)NCCc3ccc(Cl)cc3)c2N)c1,-0.8,-1.6,5.5*,7.4,3.0,-1.3
CC(C)N(C)CCOC(=O)C1COc2ccccc2O1 (centres undefined),0.6,-1.0,2.3,1.1,0.1,-0.1
Cc1ccc(-n2nc(C)c3c2OC(N)=C(C#N)C3c2ccc(C)o2)cc1 (centres undefined),0.8,-0.9,1.0,33.3,2.0,5.0
Cc1ccc(CNC(=O)C(=O)NCC2OCCCN2S(=O)(=O)c2ccc(F)cc2)cc1 (centres undefined),-0.1,0.0,0.5,5.2,1.0,-3.4
COC(=O)[C@]12C[C@H](CC(=O)N3CCCCC3)C(=O)N(CCC3=CCCCC3)C1=C[C@H](C1CCCC1)O[C@@H]2C,1.0,-1.1,nt,nt,1.5,0.4
O=C(O)c1cccc(-n2cc(-c3cccc(C(F)(F)F)c3)cn2)c1,1.1,0.7,1.0,6.1,12.6*,4.5
Cc1cc(C)n(-c2cccc(CN(C)Cc3nc(-c4cnccn4)no3)c2)n1,-0.5,-2.1,-1.0,0.3,3.0,2.5
CN(C)c1ccc(/C=C(/NC(=O)c2ccccc2)C(=O)N/N=C/c2ccc([N+](=O)[O-])c(O)c2)cc1,1.2,0.0,-3.3,-3.1,11.7*,1.8
Cc1ccc(C(=O)Nc2nc3ccc(S(C)(=O)=O)cc3s2)o1,0.3,-0.9,1.2,3.5,11.7*,1.7
COc1cccc2[nH]c3c(N4CCC(C)CC4)ncnc3c12,-0.1,-1.8,-1.5,60.3*,-1.1,-0.5
Cc1cc(OCC(=O)Nc2cc(C(C)(C)C)on2)ccc1[N+](=O)[O-],-0.8,-1.6,-0.4,1.1,1.3,2.4
COc1ccccc1/C=C/C1(C(=O)NC2CCCC2)CC(=O)N1c1ccccc1 (centres undefined),-0.6,-1.6,4.9*,4.2,0.3,-2.0
CC(C)(C)c1nnc(NC(=O)c2ccc3c(c2)OCO3)s1,2.0,0.1,2.5,39.1,9.6,4.2
O=C(Nc1ccc(F)cc1)C(Sc1nc2ccccc2[nH]1)c1ccccc1 (centres undefined),-0.4,-0.4,-0.9,69.3*,-1.3,-3.0
CC(=O)Nc1cccc(-c2nc3ccccc3[nH]2)c1,-0.3,-1.3,2.3,47.4*,-3.6,-1.8
